SMILES strings stand for the structures. Hit rate of the full screen: of about 96,000 compounds, about 19,000 (20%) were called active. Only a sample is shown. Values without a mark were called inactive.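 The calls were made as follows: active = blocking of liver enzyme CYP2C9 beyond about 50% at 5 µM (limit read from the data); inactive = the rest.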

Chain of Cytochrome P450 2C9 (Homo sapiens) (P11712 whole entry, looked up): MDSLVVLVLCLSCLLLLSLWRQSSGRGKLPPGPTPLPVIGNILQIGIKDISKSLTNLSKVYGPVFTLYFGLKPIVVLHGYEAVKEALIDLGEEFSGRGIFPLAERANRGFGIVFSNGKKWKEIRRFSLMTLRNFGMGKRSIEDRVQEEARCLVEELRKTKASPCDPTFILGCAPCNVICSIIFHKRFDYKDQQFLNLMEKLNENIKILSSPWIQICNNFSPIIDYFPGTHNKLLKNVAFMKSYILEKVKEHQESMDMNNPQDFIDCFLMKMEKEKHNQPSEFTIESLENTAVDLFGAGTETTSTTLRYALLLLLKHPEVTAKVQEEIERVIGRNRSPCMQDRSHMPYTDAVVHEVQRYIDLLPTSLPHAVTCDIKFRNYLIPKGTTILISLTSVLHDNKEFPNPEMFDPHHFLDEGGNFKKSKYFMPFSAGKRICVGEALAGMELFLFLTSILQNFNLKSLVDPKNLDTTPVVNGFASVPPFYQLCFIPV

This assay addresses Cytochrome P450 2C9 (Homo sapiens) (UniProt P11712). Description: blockers of cytochrome P450 2C9 activity – biochemical, luminescence, ADME assay, primary screen (AID 777). Conditions: CYP2C9 Supersomes, luciferin-H conversion, at 5 µM, hits give high values.
As for `COc1ccccc1-n1nnnc1S(=O)(=O)Cc1ccc(Cl)cc1`, the inhibition was 45.6%.

For `CCCSC(=S)NC1CCS(=O)(=O)C1` (stereo not given), the inhibition was 19.1%.

In the case of `Cc1cc(C)c(S(=O)(=O)NCCCN2CCOCC2)cc1Br`, the inhibition was -101%.

As to `Cc1ccc(C(c2nnnn2CS(=O)(=O)c2ccc(C)cc2)N2CCC(C(N)=O)CC2)cc1` (stereo not given), the inhibition is 6.2%.

For `CCC(C)NC(=O)N[C@@H](CCSC)C(=O)O` (stereo not given in full), the inhibition is 8.8%.

As to `O=C(Nc1ccccc1F)C1C2C=CC3(O2)C1C(=O)N(c1cccnc1)C3C(=O)NC1CCCCC1` (stereo not given), the inhibition is -11.1%.

`Cc1cc(C(F)(F)F)n2ncc(-c3ccccc3)c2n1`: the inhibition is 0.4%.

In the case of `Cc1ccc(-c2nnc(-n3nnc4ccccc43)c3ccccc23)cc1`, the inhibition was 8.4%.

For the compound `CNC(=O)c1nnc(Cc2ccc(Cl)cc2)o1`, the inhibition was 5%.

As for `O=C(O)c1cc2ccccc2c(=O)s1`, the inhibition was -1.7%.

Turning to `CC(C)Oc1ccc(C(=O)NC(C)(C)CO)cc1`, the inhibition is 15%.

For `CCC(C)(C)n1nnnc1C(c1cccs1)N1CCN(c2nc3ccccc3s2)CC1` (stereo not given), the inhibition is 71% (active).

`COC(=O)c1ccccc1NC(=O)CSc1ccccn1`: the inhibition was -10.9%.

Take `O=C(CNC(=O)Cc1ccccc1)NCC(=O)OCC(=O)c1ccccc1Cl`: the inhibition is -33.1%.

In the case of `CC(C)c1ccc(NS(=O)(=O)c2cn(C)c(=O)n(C)c2=O)cc1`, the inhibition was -7.9%.

On to `CC1(C)CC(=O)C(C=NCCC2=CCCCC2)=C(O)C1`, for which the inhibition was 0.7%.

With `Cc1ccc(C)c(N2CCN(S(=O)(=O)c3ccc4c(c3)oc(=O)n4C)CC2)c1`, the inhibition was 88.4% (active).

`COc1ccc(-c2nc3n(c2Br)CCC3)cc1`: the inhibition was 2.9%.

Regarding `CCOC(=O)C1Cn2c(nc3c(c2=O)C(C)(CC)Cc2ccccc2-3)S1` (stereo not given), the inhibition is 94.8% (active).

Consider `O=C(Nc1cc(-c2nn(CC(=O)N3CCCCC3)c(=O)c3ccccc23)ccc1N1CCOCC1)c1ccc(Cl)cc1`, for which the inhibition is 0.2%.

With `O=C(NCc1ccccn1)c1cc2ccccc2oc1=O`, the inhibition was -26%.

As for `CCCCCCCC(=O)NC(Nc1ccccc1OC)C(Cl)(Cl)Cl` (stereo not given), the inhibition was 12.1%.

On to `c1n[nH]c(NCc2ccc3c(c2)OCO3)n1`, for which the inhibition is 1%.

With `O=c1c2cc3c(=O)n(CC4CCCO4)c(=O)c3cc2c(=O)n1CC1CCCO1` (stereo not given), the inhibition was 3.8%.

As for `COc1ccc(-c2oc3ncn(Cc4ccco4)c(=N)c3c2-c2ccc(OC)cc2)cc1`, the inhibition is 27.6%.

As for `Cc1cccc(N2CCN(C(=O)C3CCN(S(=O)(=O)c4cnc[nH]4)CC3)CC2)c1C`, the inhibition was 30.4%.

With `O=C(O)CN(Cc1ccco1)S(=O)(=O)c1ccccc1`, the inhibition was -2.7%.

In the case of `COc1ccc(S(=O)(=O)N2CCOCC2)cc1C(=O)Nc1nc2ccccc2s1`, the inhibition is -3.9%.

Consider `CCCCN=C(N)/C(C(=O)OCC)=C(\O)c1ccc(OC)cc1`, for which the inhibition is 20.5%.

For the compound `Cc1cccc2c1N(CC(=O)OC(C)C)C(=O)C2=O`, the inhibition is 8%.

Turning to `CCOC(=O)COc1cc(OCC(=O)OCC)c2c(=O)cc(-c3ccccc3)oc2c1`, the inhibition was 70.3% (active).

As to `COc1cc(/C=C2/C(=O)ON=C2C)ccc1OCc1ccccc1F`, the inhibition is -5.4%.

`CCCCC(CC)C(=O)Nc1ccc(Cl)cn1` (stereo not given): the inhibition was 7.6%.

As to `COc1cc(-c2nnc(Cn3cc(C(F)(F)F)ccc3=O)o2)cc(OC)c1OC`, the inhibition was 12%.

As to `CCOC(=O)CSC1=C(C#N)C(c2ccco2)C(C(=O)OCc2ccccc2)=C(C)N1` (stereo not given), the inhibition is 95.5% (active).

Turning to `CCOc1ccccc1C(=O)NCCCn1ccnc1`, the inhibition was 65.1% (active).

On to `Cc1ccccc1C(=O)NCCN=C1NS(=O)(=O)c2ccccc21`, for which the inhibition is 7.9%.

On to `O=C(COc1ccc(F)cc1)N(CC1=CCS(=O)(=O)C1)c1ccccc1`, for which the inhibition was -18.6%.

As to `COc1ccc(NC(=O)c2sccc2SCC#N)cc1`, the inhibition was 10.4%.

Take `Cc1cc(=O)cc(C)[nH]1`: the inhibition was -13.9%.

Regarding `Cc1ccc(C(=O)NC2CCN(C(=O)N3CCOCC3)CC2)cc1`, the inhibition was -6.4%.

In the case of `O=C(COC(=O)c1ccccc1SCC(=O)NC1CCCCC1)NC1CCCCC1`, the inhibition is 12.1%.

On to `Cc1cc(C)nc(SCc2nnc(SCC(=O)OC3CCCCC3)o2)n1`, for which the inhibition is 7%.

Take `CC1=NCCN1S(=O)(=O)c1ccc(Br)c(C)c1`: the inhibition is -80.5%.

As to `C=CC[n+]1c(-c2ccc(C)cc2)csc1NNC(=O)Nc1ccccc1`, the inhibition is 8.5%.

For `CN=C1S/C(=C\c2ccc(Sc3ccc(Cl)cc3)o2)C(=O)N1C`, the inhibition was 29.4%.

`c1ccc(CSc2nnc(-c3ccco3)n2Cc2ccccc2)cc1`: the inhibition is 31.7%.

Take `Cc1ccc(-n2ccc(=O)c(C(=O)O)n2)cc1`: the inhibition is 54% (active).

On to `CC(C)CCn1c(CN(C)Cc2ccccc2)nc2c1c(=O)n(C)c(=O)n2C`, for which the inhibition is 95.6% (active).

With `O=C(CN1CCN(c2ccc(Cl)cc2)CC1)N1CCCC1`, the inhibition is 57.4% (active).

As to `COc1cc(C2C(C#N)=C(C)NC3=C2C(=O)CC(C)(C)C3)ccc1O` (stereo not given), the inhibition is 58.5% (active).

Turning to `CCCCOc1ccc(-c2nnc(-c3ccco3)o2)cc1`, the inhibition is 19.4%.

On to `Cc1cccc(NC(=S)N2CCC(c3nc4ccccc4s3)CC2)c1`, for which the inhibition was -16.4%.

As to `COc1ccccc1C(=O)C(O)c1ccccc1OC` (stereo not given), the inhibition is -2.8%.

As for `CCCC(=O)N1c2ccccc2NC2=C(C(=O)CCC2)C1c1ccc(F)cc1` (stereo not given), the inhibition is 8.5%.

Consider `CN(CC(=O)NC1CCCCC1)S(=O)(=O)c1ccc(Br)s1`, for which the inhibition was -17.7%.

With `Cc1ccc2cc(C#N)c(SCC(=O)NCC3CCCO3)nc2c1C` (stereo not given), the inhibition is -3.8%.

As to `CCC(=O)Oc1cccc(C(=O)Nc2ccc(-c3nnc(-c4ccco4)o3)cc2)c1`, the inhibition is 53.3% (active).

For the compound `COc1ccc(C(=O)Nc2ccccc2C(=O)N/N=C/c2ccccc2OC)cc1`, the inhibition was -11.9%.

Turning to `O=C(NCc1ccccn1)Nc1ccc(F)cc1`, the inhibition was 2.9%.

`COc1ccc(/C=C2\CCCC3C2=NN(C(=O)c2scnc2C)C3c2ccc(OC)cc2)cc1` (stereo not given): the inhibition was 83.4% (active).

`Cc1ccc(OC(=O)c2ccccc2C(=O)OCC(F)(F)C(F)F)cc1`: the inhibition was 84.1% (active).

For `COc1ccc(C(C#N)Nc2ccc(C)cc2)cc1` (stereo not given), the inhibition was -0.6%.

`Cc1ccc(S(=O)(=O)N2CCC(C(=O)OCC(=O)N3CC(=O)Nc4ccccc43)CC2)cc1`: the inhibition was 54.7% (active).

Turning to `CCn1c(COc2ccc(OC)cc2)nnc1SCC(=O)Nc1cc(OC)ccc1OC`, the inhibition is 53.8% (active).

In the case of `CCOC(=O)N1CCN(S(=O)(=O)c2ccc(C(=O)Nc3ccc(F)cc3F)cc2)CC1`, the inhibition was 18.7%.

As to `Cc1nc(CNS(=O)(=O)c2cccnc2)cs1`, the inhibition was 8.8%.

With `Cc1cnc(NC(=O)CSc2c(Cl)cccc2Cl)s1`, the inhibition was 1.4%.

For the compound `CCn1c(SCc2ccc(C)cc2)nnc1-c1nn(-c2ccccc2)ccc1=O`, the inhibition was 5%.

For `CCn1c2c(c3ccc(OC)cc31)CCCC2=O`, the inhibition is 41.1%.

For the compound `O=C(O)c1ccccc1-c1ccccc1C(=O)Nc1cccc2ccccc12`, the inhibition is 36%.

Take `Cc1oc2nc(SCC(=O)Nc3ccc(S(N)(=O)=O)cc3)nc(NC(=O)c3ccccc3)c2c1C`: the inhibition is 15%.

`O=C(O)CCCC(=O)Nc1ccccc1-n1ccnc1`: the inhibition is 0.8%.

In the case of `COC(=O)c1cc(NC(=O)CN2CCC(C(N)=O)(N3CCCCC3)CC2)cc(C(=O)OC)c1`, the inhibition is 13.2%.

Regarding `CCCc1ccc(-c2csc(NC(=O)Cc3cccs3)n2)cc1`, the inhibition is 42.2%.

For `COc1cccc(/C=N/NC(=O)c2cccc([N+](=O)[O-])c2)c1OS(=O)(=O)c1ccc(C)cc1`, the inhibition is 1.8%.

Take `Cc1cc(C)n(C(=O)c2ccc(S(=O)(=O)N3CCCC3)cc2)n1`: the inhibition is 86.9% (active).

For `COC(=O)C1=C(C)N(C)C(C)=C(C(=O)OC)C1c1cccc(Br)c1`, the inhibition was 93.8% (active).

Take `COc1cnc(SCc2ccc(Cl)c(Cl)c2)nc1Cl`: the inhibition was 16.5%.

For `CCOc1cccc(-c2nnc3sc(COc4ccc(OC)cc4)nn23)c1`, the inhibition was 20.9%.

For the compound `Cc1noc(NS(=O)(=O)c2ccc(NC(=O)C34CCC(CC3)C4)cc2)c1C`, the inhibition was 0.8%.

Consider `Cc1cccc(C)c1NC(=O)CCCSc1nnc(-c2ccco2)n1-c1ccccc1`, for which the inhibition was 25.6%.

On to `Cc1cc(C)c2nc(NC(=O)C3CCCO3)sc2c1` (stereo not given), for which the inhibition was 28.3%.

On to `CCn1c2ccccc2c2cc(NC(=O)C/C(C)=N/NC(=O)c3ccccc3N)ccc21`, for which the inhibition is -17.8%.

`C/C(=C\C(=O)c1cccnc1)Nc1ccc(C)c(C)c1`: the inhibition is 12.9%.

As to `c1ccc(CCn2nnnc2CN2CCN(C3CCCC3)CC2)cc1`, the inhibition was -1.3%.

Consider `O=S(=O)(c1ccc(F)cc1)n1ccc(-c2cnc(-c3ccccc3)s2)n1`, for which the inhibition is 53.9% (active).

`O=C(c1ccccn1)c1ncc(C(F)(F)F)cc1Cl`: the inhibition was 11.2%.

In the case of `COCCNc1nc(-n2nc(C)cc2C)nc2sc3c(c12)CCCC3`, the inhibition is 16.5%.

With `OCCN(Cc1ccccc1)Cc1ccc(Cl)cc1`, the inhibition is 87.6% (active).

With `COC(=O)CNC(=O)c1ccc2c(c1)S(=O)(=O)c1ccccc1C2=O`, the inhibition is -14.1%.

In the case of `CC(C)Cc1nc(N2CCOCC2)c(C#N)c2c1CCC2`, the inhibition was 39.5%.

As for `COc1ccc(C(=O)OCC(=O)NCC2CCCCC2)cc1S(=O)(=O)N1CCCc2ccccc21`, the inhibition was 9.6%.

As to `COCCOC(=O)C1=C(C)NC(=O)NC1c1ccc(Cl)cc1` (stereo not given), the inhibition is -3%.

Turning to `O=C(Cn1c(-c2ccc(Cl)cc2)noc1=O)N1CCN(c2ccccc2F)CC1`, the inhibition is 1.4%.

Turning to `CCOC(=O)C(C)Oc1cccc2c(=O)n(CC(=O)N3CCc4ccccc43)ccc12` (stereo not given), the inhibition was 9%.

With `c1ccc(-n2nnnc2N2CCOCC2)cc1`, the inhibition was -5.9%.

In the case of `COc1ccc(NC(=O)CN2CCN(S(=O)(=O)c3ccc(F)cc3)CC2)cc1Cl`, the inhibition is 17.3%.

For the compound `CC(C)(CNCC(O)c1ccccc1)N1CCOCC1` (stereo not given), the inhibition is -3.5%.

For the compound `O=C(Nc1ccc2nc3n(c(=O)c2c1)CCCCC3)c1ccccc1Cl`, the inhibition was 41.7%.

The values above are taken from PubChem BioAssay AID777 (Sanford-Burnham Center for Chemical Genomics, 2007).
